Among all 51,000 compounds or so, about 600 (1.2%) were called active. Inconclusive results (about 2%) are left out. Cut-off read from the data, not from the text of the source: active = potency below about 11 µM; inconclusive = mostly about 12 µM to 25 µM; inactive = weaker than that;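 the screen sought inhibitors and activators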. The full list was thinned out, with actives kept by preference.
What follows are molecules tested on pyruvate kinase (Bacillus stearothermophilus) (assay: Pyruvate Kinase). Conditions: purified pyruvate kinase, luminescence ATP production; ribose 5-phosphate activator present at AC10.
Protocol: Pyruvate kinase (partially purified from Bacillus stearothermophilus) was assayed for its ability to generate ATP from ADP using phosphoenolpyruvate (PEP) as a substrate. ATP generation was detected in a coupled reaction by luciferase-mediated luminescence, an ATP-dependent process. Pyruvate kinase substrates, PEP and ADP, were present in the assay at Km and […]-fold below Km respectively. The enzyme was assayed at an intermediate level of activity to screen for inhibitors and activators. In addition, ribose 5 phosphate, a positive modulator of pyruvate kinase, was included in the assay at AC10 in order to identify possible potentiators.
NCGC Assay Protocol Summary:
Three uL of substrate mix (final concentration, 50 mM imidazole pH 7.2, 50 mM KCl, 7 mM MgCl2, 2 mM PEP, 0.1 mM ADP, 0.7 nM ribose 5 phosphate, 0.01% Tween 20, 0.05% BSA) was dispensed into 1536 well plates. 23 nL of compound were delivered by a pin tool and 1 uL of enzyme mix (final concentration, 10 nM pyruvate kinase, 50 mM imidazole pH 7.2, 0.05% BSA) was added. After centrifugation at 1000 rpm for less than a minute, plates were incubated at room temperature for 2 hours. Three uL of detection and kinase stop mix (PKLight, Cambrex) was added, the plates centrifuged, and luminescence read by a ViewLux (Perkin Elmer) at 5 second exposure/plate. Data were normalized to the controls for AC100 stimulation (5 uM ribose 5 phosphate) and to AC100 inhibition (110 uM luteolin).
Potency is the fitted concentration of half-maximal effect.

Potency, inactive:
CCCCC(=O)N(c1ccc(OC)cc1)C1C=CS(=O)(=O)C1 (configuration not stated) > 57 µM
CCC(=O)Nc1ccc(C(=O)Nc2ccc3c(c2)C(=O)N(CC2CCCO2)C3=O)cc1 (configuration not stated) > 57 µM
COC(=O)c1[nH]c2ccccc2c1NS(=O)(=O)c1ccc(OC)cc1OC > 57 µM
COc1ccccc1N=C1SC(C)CN1C(=O)C1CCC1 (configuration not stated) > 57 µM
CCc1nnc(NC(=O)CSc2nnc(-c3ccncc3)n2Cc2ccccc2)s1 > 57 µM
COc1ccc(N2C(=O)c3cccc4cccc(c34)C2=O)nn1 > 57 µM
CN1CCN(c2ccc(NC(=O)COc3ccc(Cl)cc3Cl)cc2)CC1 > 57 µM
COc1ccc2oc(=O)c(C(=O)O)cc2c1 > 57 µM
CC(Oc1ccc(Cl)cc1)C(=O)Nc1ncccn1 (configuration not stated) > 57 µM
O=c1c(F)cn(C2CCCO2)c(=O)n1Cc1ccccc1Cl (configuration not stated) > 25.6 µM
Cc1nn(Cc2ccccc2)c(Cl)c1C(=O)OC1CCOC1=O (configuration not stated) > 57 µM
CSc1ccc(Cl)c(C(=O)OCC(=O)N2CC(C)OC(C)C2)c1 (configuration not stated) > 57 µM
CCCCN(C)C(=O)C1CCN(Cc2ccccn2)CC1 > 57 µM
Cc1cccc(-n2ncc3c(N4CCc5ccccc54)ncnc32)c1 > 57 µM
O=C(NCc1cn2ccsc2n1)Nc1ccc(Cl)cc1 > 57 µM
O=S(=O)(/C=C/c1ccccc1)NCCc1ccccn1 > 57 µM
Cc1ccc2nc(NCCCNC(=O)c3cnccn3)c(C#N)cc2c1 > 57 µM
CC(C)C(=O)N1CCN(CCN=CC2=C(O)CC(c3ccco3)CC2=O)CC1 (configuration not stated) > 57 µM
CCN(CC)c1ccc2oc(=O)c(C)nc2c1 > 57 µM
COc1ccccc1Cc1nc(-c2ccc(C)cc2)no1 > 57 µM
COc1ccc(C(=O)N(Cc2ccc(N(C)C)cc2)C2CCS(=O)(=O)C2)cc1 (configuration not stated) > 57 µM
O=C(NCc1ccccn1)c1cc2ccccc2oc1=O > 57 µM
NC(=O)COc1ccc2c3c(c(=O)oc2c1)CCCCC3 > 57 µM
COc1ccc2[nH]c(=O)c(-c3noc(-c4ccc(F)cc4)n3)cc2c1 > 57 µM
CCCCc1cc(=O)oc2cc(C)cc(OCc3nn[nH]n3)c12 > 57 µM
O=C(CN1C(=O)COc2ccccc21)NCCN1CCc2ccccc2C1 > 57 µM
C=CCc1cccc2cc(C(=O)N3CCN(C(=O)OCC)CC3)c(=O)oc12 > 57 µM
O=C(c1cccs1)N1CCC(c2nc3ccccc3s2)CC1 > 57 µM
Cc1cc(C(=O)COC(=O)CCCN2C(=O)c3ccccc3C2=O)c(C)n1C > 57 µM
O=C(O)CSCc1nc2ccccc2s1 > 57 µM
N#Cc1c2c(c(N3CCN(CCO)CC3)n3c1nc1ccccc13)CCCC2 > 57 µM
CC(C)(C)NC(=O)C(c1ccco1)N(Cc1ccc2c(c1)OCO2)C(=O)Cn1nnc2ccccc21 (configuration not stated) > 57 µM
O=C(Oc1ccccc1)c1ccc2nccnc2c1 > 57 µM
Fc1ccc2[nH]c3c(N4CCN(Cc5ccc6c(c5)OCO6)CC4)ncnc3c2c1 > 25.6 µM

Potency, active:
CN(C)c1nc(N)nc(CSc2nnnn2-c2cccc3ccccc23)n1 1.57 µM
COc1ccc(N=Cc2c(O)[nH]c3ccccc23)cc1OC 4.61 µM
Cn1c(-c2ccco2)nc2cc3ccccc3cc21 0.493 µM
